Active and inactive are the calls of the source. How the source made its calls: active means hit-call score of the fitted dose curve at least 0.9, where 1 is the maximum; inactive means score below 0.9.
Assay: ATG_TGFb_CIS: Attagene CIS-FACTORIAL HepG2 Assay for human Transforming Growth Factor (TGF) (AID 2282967)
Details: HepG2 Attagene CIS TGFb reporter, mRNA transcription; actives raise or lower the signal
Protocol: ATG_CIS is a cell-based, multiplexed-readout assay that uses HepG2, a human liver cell line, with measurements taken at 24 hours after chemical dosing in a 24-well plate.ATG_TGFb_CIS is one of 52 assay component(s) measured or calculated from the ATG_CIS assay. It is designed to make measurements of mRNA induction, a form of inducible reporter, as detected with fluorescence intensity signals by Reverse transcription polymerase chain reaction (RT-PCR) and Capillary electrophoresis technology.Data from the assay component ATG_TGFb_CIS was analyzed into 1 assay endpoint. This assay endpoint, ATG_TGFb_CIS, was analyzed with bidirectional fitting relative to DMSO as the negative control and baseline of activity. Using a type of inducible reporter, measures of mRNA for gain or loss-of-signal activity can be used to understand the reporter gene at the transcription factor-level as they relate to the gene TGFB1. Furthermore, this assay endpoint can be referred to as a primary readout, because this assay has produced multiple assay endpoints where this one serves a reporter gene function. To generalize the intended target to other relatable targets, this assay endpoint is annotated to the growth factor intended target family, where the subfamily is transforming growth factor beta.
Human liver HepG2 cells are transiently transfected with multiple reporter transcription units (MRTUs) in 6-well plates using FuGene 6 reagent (Roche; 3 ml FuGene/1 mg DNA). The MRTU constructs are regulated by a cis-regulating element (promoter). […] A major difference between the CIS and TRANS system is that in CIS activities of endogenous TFs are measured, whereas the TRANS assay evaluates changes in activities of exogenous, chimeric NR-Gal4 proteins. […] At the end of 24 hour incubation, total RNA was isolated using TriZol reagent (Invitrogen). The isolated RNA is then reverse-transcribed using oligo(dT) primer and Mo-MLV reverse transcriptase (Invitrogen) with DNAse I (Ambion) treatment for 30 min. The one-tenth of the produced cDNA was amplified by PCR using Taq DNA polymerase (Invitrogen) and two reporter sequence-specific primers. The PCR products were fluorescently labeled by primer extension with 6-arboxyfluorescein (6-FAM) 5'-labeled reporter sequence-specific primer (2 min at 95 C, 20 s at 68 C and 10 min at 72 C) and these products were digested with 5U of HpaI (New England Biolabs) for 2h at 37 C. The fragments were purified using Qiaquick PCR columns (Qiagen), analyzed on an ABI 3130xL genetic analyzer (Applied Biosystems) with peak positions identified by using a set of X-rhodamine (ROX)-labeled MapMarker1000 molecular weight standards (BioVentures). The raw capillary electrophoresis data was processed using Attagraph software (Attagene).
With `Cc1[nH]c(=O)c(C#N)cc1-c1ccncc1` the outcome was “inactive”.
In the case of `c1ccc(CCc2ccccc2)cc1`, the outcome is reported as “inactive”.
With `O=C(CC(=O)c1ccccc1)c1ccccc1` the outcome was “inactive”.
In the case of `Oc1ccc2cc(SSc3ccc4cc(O)ccc4c3)ccc2c1`, the outcome is reported as “inactive”.
In the case of `CCN(CCC#N)c1ccc(N=Nc2ccc([N+](=O)[O-])cc2)cc1`, the outcome is reported as “inactive”.
For `COc1cccc(OC)c1O`, the outcome was “inactive”.
With `CCCC(C)=O` the outcome was “inactive”.
With `COc1ccc(OC)c(N=Nc2c(O)ccc3ccccc23)c1` the outcome was “inactive”.
For `CCCCCCC(=O)c1ccccc1`, the outcome was “inactive”.
With `N#Cc1cscn1` the outcome was “inactive”.
With `COC(=O)C=C(C)CCC=C(C)C` the outcome was “inactive”.
With `C=COCCOCCOC=C` the outcome was “inactive”.
In the case of `FC(F)(F)COCC(F)(F)F`, the outcome is reported as “inactive”.
With `COCCc1ccc(OCC(O)CNC(C)C)cc1` (stereo not given) the outcome was “inactive”.
For `CCCCC(CC)C(=O)OC(C)C` (stereo not given), the outcome was “inactive”.
With `CCOc1ccc(N=Nc2ccc(C=Cc3ccc(N=Nc4ccc(OCC)cc4)cc3S(=O)(=O)O)c(S(=O)(=O)O)c2)cc1` the outcome was “inactive”.
In the case of `N[C@@H](Cc1cc(I)c(Oc2cc(I)c(O)c(I)c2)c(I)c1)C(=O)O`, the outcome is reported as “inactive”.
In the case of `C=CCN(CC=C)CC=C`, the outcome is reported as “inactive”.
In the case of `CCCCCCCCCC(=O)OC`, the outcome is reported as “inactive”.
In the case of `CCOC(=O)CN`, the outcome is reported as “inactive”.
For `C[N+](C)(C)CCCCCC[N+](C)(C)C`, the outcome was “inactive”.
With `CN(C)CCOC(C)(c1ccccc1)c1ccccn1` (stereo not given) the outcome was “inactive”.
In the case of `CCCCCCCCCCCCN1CCCCCC1=O`, the outcome is reported as “inactive”.
In the case of `O=CN1CCOCC1`, the outcome is reported as “inactive”.
For `CCNCCO`, the outcome was “inactive”.
In the case of `COC(C)(C)CCCC(C)CC=O` (stereo not given), the outcome is reported as “inactive”.
In the case of `Nc1c(Cl)cc(Cl)cc1[N+](=O)[O-]`, the outcome is reported as “inactive”.
For `CCC(Cl)C(Cl)C(Cl)CC(Cl)C(Cl)C(C)Cl` (stereo not given), the AC50 was 64.6 µM (active).
With `Nc1ccc(Cl)c([N+](=O)[O-])c1` the outcome was “inactive”.
In the case of `C=Cc1ccncc1`, the outcome is reported as “inactive”.
For `C[C@H](CCC(=O)NCC(=O)O)[C@H]1CC[C@H]2[C@@H]3[C@H](O)C[C@@H]4C[C@H](O)CC[C@]4(C)[C@H]3C[C@H](O)[C@]12C`, the outcome was “inactive”.
With `O=C(O)c1ccc(O)cc1` the outcome was “inactive”.
With `CCOC(=O)CC(C)O` (stereo not given) the outcome was “inactive”.
For `CCC(C)c1cc([N+](=O)[O-])cc([N+](=O)[O-])c1OC(=O)OC(C)C` (stereo not given), the AC50 was 100 µM (active).
With `C[C@H]1C[C@@H](O)CC(C)(C)C1` the outcome was “inactive”.
In the case of `CCCCCCCCCCCC(=O)OCC(O)CO` (stereo not given), the outcome is reported as “inactive”.
With `O=C(O)c1cc(C(=O)O)cc([N+](=O)[O-])c1` the outcome was “inactive”.
With `OCC#CCO` the outcome was “inactive”.
For `CCCCC(CC)COC(=O)c1ccc(O)cc1` (stereo not given), the outcome was “inactive”.
For `Cc1ccc(S(N)(=O)=O)cc1`, the outcome was “inactive”.

From PubChem BioAssay (EPA / NIEHS)
